The text below walks through data of PubChem BioAssay (EPA / NIEHS).

Structures are written as SMILES. Inconclusive results are not listed. Active and inactive are the calls of the source. Rule for the calls: active = hit-call score of the fitted dose curve at least 0.9, where 1 is the maximum; inconclusive = response in the unintended direction; inactive = score below 0.9.

Sequence of Retinoic acid receptor RXR-alpha (Homo sapiens) (P19793 whole entry, looked up, the tested form may be a part): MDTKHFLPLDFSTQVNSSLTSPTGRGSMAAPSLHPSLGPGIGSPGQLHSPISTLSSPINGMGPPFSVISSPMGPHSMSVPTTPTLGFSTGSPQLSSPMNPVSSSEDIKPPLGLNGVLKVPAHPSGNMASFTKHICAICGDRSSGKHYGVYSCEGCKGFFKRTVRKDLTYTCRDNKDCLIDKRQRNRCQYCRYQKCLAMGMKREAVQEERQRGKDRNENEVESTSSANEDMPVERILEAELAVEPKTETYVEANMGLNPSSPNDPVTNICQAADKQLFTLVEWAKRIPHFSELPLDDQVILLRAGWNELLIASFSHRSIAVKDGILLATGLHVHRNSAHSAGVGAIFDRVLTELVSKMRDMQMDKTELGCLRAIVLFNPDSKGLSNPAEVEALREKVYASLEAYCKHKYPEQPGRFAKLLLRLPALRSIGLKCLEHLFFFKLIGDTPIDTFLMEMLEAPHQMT

The first test addresses Retinoic acid receptor RXR-alpha (Homo sapiens) (UniProt P19793). Description: ATG_RXRa_TRANS: Attagene TRANS-FACTORIAL HepG2 Assay for human Retinoid X Receptor alpha (RXRa) (AID 2283012). A digest of the protocol:
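Measures exogenous chimeric NR-GAL4 activity in transfected HepG2 liver cells after 24 h of dosing. Induced reporter mRNA was detected by RT-PCR with capillary electrophoresis, and gain of signal was analysed against DMSO.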
Regarding `OCCOCCN1CCN(C2=Nc3ccccc3Sc3ccccc32)CC1`, the molecule was classed as inactive. On to `Nc1ccc(Cl)c([N+](=O)[O-])c1`, for which the call was inactive. Still for that read-out and setting: the value for `FC(F)(F)COCC(F)(F)F` was “inactive”; that for `CCCC[O][Al]([O]CCCC)[O]CCCC` was “inactive”. As to `CN1CCOCC1`, the outcome was inactive.

Turning to `CCCN(CCC)S(=O)(=O)c1ccc(C(=O)O)cc1`, the result was inactive. On the same count and under the same terms, the same measure for `CCCCCC(=O)CC`: “inactive”. The same measure, in the same setting: the value for `COCCOCCOCCO` was “inactive”; that for `CC(C)OCCO` was “inactive”. For the molecule `COc1cc(C(C)C)ccc1C`, the outcome was inactive. On to `CCCCCc1ccco1`, for which the molecule was classed as inactive. Regarding `CC(C)(C)OC(=O)c1ccc(O)cc1`, the outcome was inactive.

For `O=C1OC(=O)c2c(Br)c(Br)c(Br)c(Br)c21`, the molecule was called inactive. On to `C=C1CC[C@H](O)C/C1=C/C=C1\CCC[C@]2(C)[C@@H]([C@H](C)/C=C/[C@H](C)C(C)C)CC[C@@H]12`, for which the molecule was classed as inactive. Still for that read-out and setting: the same measure for `CC(=O)C(C)O` (configuration not stated): “inactive”; for `Cc1ccc(N)c(S(=O)(=O)O)c1`: “inactive”. On the same count and under the same terms, the value for `CCCCCCCCN1CCCC1=O` was “inactive”; that for `CC(=O)O[C@@H]1CC2CCC1(C)C2(C)C` (some centres not stated) was “inactive”. For the molecule `C=CCN(CC=C)CC=C`, the molecule was classed as inactive.

The target in a further test is human Retinoid X Receptor beta (RXRb), RXRB (gene 6257) (UniProt P28702). Description: ATG_RXRb_TRANS: Attagene TRANS-FACTORIAL HepG2 Assay for human Retinoid X Receptor beta (RXRb) (AID 2283013). A digest of the protocol: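 Chimeric receptor-Gal4 activity was assessed in transiently transfected human HepG2 cells after 24 h exposure. Transcripts from GAL4-UAS reporters were quantified by fluorescent RT-PCR and capillary electrophoresis, with DMSO as negative control and baseline.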
Sequence of human Retinoid X Receptor beta (RXRb), RXRB (gene 6257) (P28702 whole entry, looked up, the tested form may be a part): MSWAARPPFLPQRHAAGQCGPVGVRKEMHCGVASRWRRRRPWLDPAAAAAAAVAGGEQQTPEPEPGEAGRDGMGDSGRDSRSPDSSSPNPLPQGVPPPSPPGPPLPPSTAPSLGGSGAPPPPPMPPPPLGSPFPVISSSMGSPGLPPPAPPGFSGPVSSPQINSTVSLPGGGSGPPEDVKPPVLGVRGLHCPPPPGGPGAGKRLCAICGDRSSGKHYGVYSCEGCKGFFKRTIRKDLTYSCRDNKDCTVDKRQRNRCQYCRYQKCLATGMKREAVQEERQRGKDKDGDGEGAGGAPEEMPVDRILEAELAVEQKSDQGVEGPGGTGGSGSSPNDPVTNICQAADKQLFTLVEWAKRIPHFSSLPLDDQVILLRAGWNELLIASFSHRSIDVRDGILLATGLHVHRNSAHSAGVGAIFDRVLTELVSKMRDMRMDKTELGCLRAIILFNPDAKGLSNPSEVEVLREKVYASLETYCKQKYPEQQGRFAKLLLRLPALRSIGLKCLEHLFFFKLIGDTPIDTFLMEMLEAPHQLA
For the molecule `OC[C@H]1O[C@@H]2O[C@H]3[C@H](O)[C@@H](O)[C@@H](O[C@H]4[C@H](O)[C@@H](O)[C@@H](O[C@H]5[C@H](O)[C@@H](O)[C@@H](O[C@H]6[C@H](O)[C@@H](O)[C@@H](O[C@H]7[C@H](O)[C@@H](O)[C@@H](O[C@H]8[C@H](O)[C@@H](O)[C@@H](O[C@H]9[C@H](O)[C@@H](O)[C@@H](O[C@H]1[C@H](O)[C@H]2O)O[C@@H]9CO)O[C@@H]8CO)O[C@@H]7CO)O[C@@H]6CO)O[C@@H]5CO)O[C@@H]4CO)O[C@@H]3CO`, the molecule was called inactive. The same measure, in the same setting: the value for `C1CCCCC1` was “inactive”. As for `CCCC(C)=O`, the molecule was called inactive. Still for that read-out and setting: the value for `C/C=C(\C)C(=O)OCCc1ccccc1` was “inactive”; that for `[O-]n1ccccc1=S.[O-]n1ccccc1=S.[Zn+2]` was “inactive”; that for `CN(C)C(=S)SC(=S)N(C)C` was “inactive”. The same measure, in the same setting: the same measure for `CC(C)CCCCCCc1ccc(OCCOCCO)cc1`: “inactive”; for `Oc1ccc2cc(SSc3ccc4cc(O)ccc4c3)ccc2c1`: “inactive”; for `CCCCCCC(C)(C)S`: “inactive”. Still for that read-out and setting: the value for `CCCCCCCCCCCCS(=O)(=O)Cl` was “inactive”; that for `Nc1ccc2c(O)cc(S(=O)(=O)O)cc2c1` was “inactive”; that for `CN(C)c1cccc(O)c1` was “inactive”. On to `C[N+](C)(C)CCCCCC[N+](C)(C)C`, for which the result was inactive. Consider `CCCCCCCCCC(=O)OC`, for which the AC50 was 47 µM (active). On to `CCc1ccc(O)c(OC)c1`, for which the result was inactive. With `COC(=O)c1ccc([N+](=O)[O-])cc1`, the outcome was inactive. In the case of `NC(=S)NNC(N)=S`, the outcome was inactive. For `O=P(O)(O)O`, the molecule was classed as inactive.

Broadly, the AC50 is the concentration at which the activity in the assay is half-maximal.
